Data on 40 sequences can be found in the supplement of paper PMC10338343.

± gives the standard deviation.

In the test the test system is MILI (PIWIL2) piRISC loaded with piRNA #1 (26 nt). In words: pre-steady-state target cleavage rate (min^-1); guide: piRNA #1 5'p-UGAGGUAGUAGGUUGUAUAGUAUCCA; MIWI and MILI are mouse PIWI proteins and EfPiwi is from a freshwater sponge; tags in brackets are library labels; higher = faster piRNA-guided slicing of the target. The settings on record: auxiliary factor: 500 nM mouse GTSF1. Here is the method:
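Cleave-'n-Seq: a library of target RNAs (target site embedded in constant flanks, ACAGCATTCCGCGTTAGTGATATCCG... 5' flank; DNA-blocked outside the site) at 0.1 nM was incubated with 1 nM active mouse MILI or MIWI piRISC (synthetic 5'-monophosphorylated piRNA guide) with or without 500 nM mouse GTSF1 at 33 °C for 1 min to 16 h. Uncleaved targets were sequenced and normalised to non-target controls, and the pooled three trials were fitted to a burst-and-steady-state model to give the pre-steady-state cleavage rate (min^-1; k3 is constrained to at most 1e-4). Sequence is the target site only; target names encode pairing extent (gX:gY) and contiguous / 1-mismatch / 2-mismatch / bulge geometry. Fits with R² ≤ 0 are excluded.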
GGAGACCUAACAAUACAACCUACUACCUGA: the “pre-steady-state target cleavage rate” value worked out at 0.0637 ± 0.022.

In the case of “GGAGACCUAUCUAUACAACCUACUACCUCC [g2:g20:cont:t1C]”, the “pre-steady-state target cleavage rate” value amounted to 0.106 ± 0.011.

For the sequence GGAGACCUAACUAUACAGCCUACUACCUCA, the “pre-steady-state target cleavage rate” value stood at 0.0605 ± 0.018.

As to GGAGUGGAUUCUAUACAACCUACUACCUGA, the “pre-steady-state target cleavage rate” value stood at 0.0905 ± 0.012.

For the sequence GGAGACCUAACAAUUCAACCUACUACCUCA, the “pre-steady-state target cleavage rate” value turned out to be 0.0406 ± 0.013.

As for GGAGACCUAUCUAUACAACCUACUACGCUCA, the “pre-steady-state target cleavage rate” value was 0.229 ± 0.023.

Consider GGAGACCAUACUAUACUACCAACUACCUCA, for which the “pre-steady-state target cleavage rate” value turned out to be 0.00547 ± 0.0022.

As to GGAGACCUUUCUAUACAACCUACUACCUGA, the “pre-steady-state target cleavage rate” value came to 0.0728 ± 0.013.

As for GGAGACCUAUGAUAUGUACCAACAACCUCA, the “pre-steady-state target cleavage rate” value was below 0.0001.

For GGAGACCUAUGAUAUGUUCCUCCUACCUCA, the “pre-steady-state target cleavage rate” value is below 0.0001.

With GGAGACCUAACAAUACAACCUACUACCACA, the “pre-steady-state target cleavage rate” value was 0.0755 ± 0.019.

For the sequence GGAGACCUAACUAUUCAUCCUACUACCUCA, the “pre-steady-state target cleavage rate” value worked out at 0.322 ± 0.043.

Regarding GGAGACCUAUGAUUACAAGCUACUACGUCA, the “pre-steady-state target cleavage rate” value is 0.00819 ± 0.0037.

As to GGAGUGAGAUACUAUACAACCUACUACCUCA, the “pre-steady-state target cleavage rate” value is 0.189 ± 0.012.

Consider GGAGACCUAUGUAUACAACCUACUUGCUCA, for which the “pre-steady-state target cleavage rate” value is 0.0104 ± 0.0037.

As to GGAGACGAUACUAUACAAGCUACUACGUCA, the “pre-steady-state target cleavage rate” value is 0.205 ± 0.032.

Take GGAGAGGAUACUGUACAACCUACUACCUCA: the “pre-steady-state target cleavage rate” value is 0.121 ± 0.012.

Turning to GGAGACGAAACUAUACAACCUACUACCUCA, the “pre-steady-state target cleavage rate” value is 0.172 ± 0.022.

As to GGAGAGGAAACUAUACAACCUACAACCUCA, the “pre-steady-state target cleavage rate” value turned out to be 0.122 ± 0.03.

Turning to GGAGACCUAACUAUACAACUUACUACCUCA, the “pre-steady-state target cleavage rate” value came out at 0.0179 ± 0.0043.

On to GGAGACCUUACUAAACAACCUUCUACCUCA, for which the “pre-steady-state target cleavage rate” value stood at 0.00652 ± 0.0027.

Regarding GGAGACCAUACUAUACAACCUACUAUCUCA, the “pre-steady-state target cleavage rate” value amounted to 0.136 ± 0.013.

Regarding GGAGACGAUAGUAAACAACCUACUACCUCA, the “pre-steady-state target cleavage rate” value was determined as 0.134 ± 0.01.

GGAGACCUAUGAUGACAACCUACUACCUCA: the “pre-steady-state target cleavage rate” value was 0.00556 ± 0.0019.

As to GGAGACCUUACUAGUACAACCUACUACCUCA, the “pre-steady-state target cleavage rate” value was 0.0945 ± 0.0095.

Consider GGAGUGGAUACUAUAGAAGCUACUACCUCA, for which the “pre-steady-state target cleavage rate” value stood at 0.19 ± 0.011.

Regarding GGAGAGGAUACUAUAGAACCUACUAGCUCA, the “pre-steady-state target cleavage rate” value turned out to be 0.00752 ± 0.0035.

On to GGAGUCGAUACUAUACAACCUUCUACCUCA, for which the “pre-steady-state target cleavage rate” value was 0.00775 ± 0.0022.

Consider GGAGACCUAUGUAUACAACCUACAUCCUCA, for which the “pre-steady-state target cleavage rate” value was found to be 0.00671 ± 0.0026.

Turning to GGAGAGGAUACUAAACAUCCUACUACCUCA, the “pre-steady-state target cleavage rate” value came to 0.276 ± 0.022.

Take GGAGACCUAUCUAUACAUCCUACUACCACA: the “pre-steady-state target cleavage rate” value is 0.209 ± 0.025.

Regarding GGAGACGCAUACUAUACAACCUACUACCUCA, the “pre-steady-state target cleavage rate” value came out at 0.268 ± 0.024.

Consider GGAGACCUAUGAAUAACAACCUACUACCUCA, for which the “pre-steady-state target cleavage rate” value worked out at 0.00368 ± 0.0026.

Regarding GGAGACCUUACUAUACAACCUACUUCGUCA, the “pre-steady-state target cleavage rate” value stood at 0.0614 ± 0.015.

Turning to GGAGACGAGACUAUACAACCUACUACCUCA, the “pre-steady-state target cleavage rate” value was found to be 0.214 ± 0.034.

With GGAGACGAAACUAUACAACCUACUACGUCA, the “pre-steady-state target cleavage rate” value is 0.0713 ± 0.022.

On to GGAGACCUAUGUAUACUACCUACUAGCUCA, for which the “pre-steady-state target cleavage rate” value was determined as 0.0108 ± 0.0031.

In the case of GGAGACCUUACUAUACAACAUACUACCUCA, the “pre-steady-state target cleavage rate” value amounted to 0.0732 ± 0.0077.

Consider GGAGUGGAUACUAAUGAACCUACUACCUCA, for which the “pre-steady-state target cleavage rate” value came to 0.0477 ± 0.0065.

For “GGAGACCAUACUAUACAACCUACUACCUCG [g2:g23:cont:t1G]”, the “pre-steady-state target cleavage rate” value stood at 0.195 ± 0.017.
